40 compounds from PubChem BioAssay (NCI) can be followed below.

This is part of a sample that, as a whole, favours compounds with a hit. Of some 83,000 tested, about 20% had one in any assay.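 Results are percent growth after 48 hours of single-concentration exposure. 100 means growth as in untreated cells, lower positive values show inhibition; negative values down to -100 show cell death.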 A number with no mark means an inactive call. Active and inactive are the calls of the source. How the source made its calls: active means growth percent below 10; inactive means the rest.

The test system of the experiment is HL-60(TB) leukemia. Briefly: NCI-60 one-dose screen, 48 h (100 = growth as untreated, 0 = no growth, -100 = all killed). Conditions: 10 µM unless noted.

`COc1ncc(-c2ccc3nccc(-c4ccnnc4)c3c2)cc1NS(=O)(=O)c1ccc(F)cc1F`: the growth is -13.8% (active).

As for `CC(=S)NC(=O)C(=O)/C=C1/NC(=O)C(=O)S1`, the growth was 104%.

`O=S(=O)(NCCCNc1nccc(-c2c(-c3ccc(F)c(O)c3)nc3sccn23)n1)c1ccc(F)cc1`: the growth was -54.8% (active).

`Cc1cc2c(-c3nc4ccccn4c3NC34CC5CC(CC(C5)C3)C4)c(O)c(O)cc2c(O)c1-c1c(C)cc2c(-c3nc4ccccn4c3NC34CC5CC(CC(C5)C3)C4)c(O)c(O)cc2c1O`: the growth is 5.04% (active).

In the case of `Cc1nn(CC(=O)O)c2c1C(=O)CC(C)(C)C2`, the growth was 100%.

With `O=C(O)c1cc([N+](=O)[O-])ccc1Br`, the growth is 105%.

On to `NNc1ncccn1`, for which the growth was 103%.

Turning to `CCOc1ccc(C(=O)NCC(C)C)cc1`, the growth was 94.9%.

Turning to `C=C(c1ccc(C(=O)O)cn1)c1cc2c(cc1C)C(C)(C)CCC2(C)C`, the growth was 84.9%.

Consider `COc1cc(/C=C/c2cc(/C=C/c3ccc(O)c(OC)c3)n(C(=O)c3ccccc3Br)n2)ccc1O`, for which the growth was -23.9% (active).

As to `C#Cc1ccc(NC(=O)Cc2ccc(/C=C/C(=O)c3nccn3C)cc2)cc1`, the growth was 16.5%.

Take `CCC1CCc2nc3sc(C(=O)Nc4cccc(F)c4)c(N)c3cc2C1` (stereo not given): the growth is 23%.

`CCOC(=O)CC(c1ccccc1)C(C#N)c1ccccc1` (stereo not given): the growth was 99.3%.

Take `CCCCC/C(C)=N\NC(N)=S`: the growth is 96.5%.

As to `CCCN1CCN(c2ccc3nc(-c4ccc5nc(-c6cc(OC)ccc6OC)[nH]c5c4)[nH]c3c2)CC1`, the growth is 106%.

As to `CCN(CC)CCCC(C)Nc1cc(-c2ccc(C(F)(F)F)cc2)c(C#N)c2nc3ccccc3n12` (stereo not given), the growth is -59.8% (active).

Consider `Cc1cc(I)nc2ccccc12`, for which the growth is 88.8%.

Consider `CC/C(Cc1ccccc1)=C(\c1ccc(OCCN2CCCC2)cc1)c1ccc(OC(C)=O)cc1`, for which the growth was 71.3%.

In the case of `Clc1ccc(-c2cnc3c(-c4ccnc(N5CCNCC5)c4)cnn3c2)cc1`, the growth is -33.7% (active).

As for `CCCCCCCCCCCC[n+]1ccccc1`, the growth is -49.7% (active).

For `C[n+]1cccc(NC(=O)c2ccc3ccc4ccc(C(=O)Nc5ccc[n+](C)c5)nc4c3n2)c1`, the growth was 61.4%.

For the compound `S=C(c1ccc2c(c1)OCO2)N1CCN(c2cccc(Cl)c2)CC1`, the growth is 11.9%.

As to `Cc1c(C(N)=O)sc2nc(SCC(=O)Nc3ccc(Cl)cc3)n(-c3ccccc3)c(=O)c12`, the growth was 171%.

Consider `COc1nc2ccc(C)cc2cc1-c1nc2c(cnn2-c2ccccc2)c(=O)[nH]1`, for which the growth is 50.1%.

`O=C(Nc1nc2ccccc2s1)c1cc(-c2ccc(F)cc2)n2nc(-c3ccccc3)cc2n1`: the growth was 107%.

As to `COc1ccc(-c2[nH]ncc2/C=C/c2cc(C(F)(F)F)[nH]c(=O)n2)cc1`, the growth is 92%.

For `CCN(CC)CCOc1ccccc1-n1c(C)ccc1-c1ccccc1`, the growth was 22.4%.

For `N#CC(C#N)C(C#N)C#N`, the growth is 98.6%.

Take `COCCOc1cc2ncnc(N3CCN(c4ncc(S(=O)(=O)N5CCCCC5)cn4)CC3)c2cc1OCCOC`: the growth was 100%.

`Cc1ccc(N)cc1[N+](=O)[O-]`: the growth is 96.5%.

For the compound `C=C1CC[C@H](C(C)C)[C@@H]2[C@H]1[C@H]1CC(=C)[C@@H](O)CC[C@@](C)(O)[C@@H]2O1`, the growth is 103%.

As to `CCC(c1ccc(OC)cc1)C(CC)c1ccc(O)c(CN2CCN(C)CC2)c1` (stereo not given), the growth is 55.3%.

For `COC(=O)/C(CCC=C(C)C)=C1\[C@@H](OC(C)=O)C[C@@]2(C)[C@H]1C[C@@H](O)[C@H]1[C@@]3(C)CC[C@H](NCCO)[C@@H](C)[C@@H]3CC[C@@]12C`, the growth is 96.4%.

`COc1ccc(-c2cc3c(C)nc(N)nc3n(C3CCC(OCCO)CC3)c2=O)cn1` (stereo not given): the growth was 28.4%.

Consider `CN(C)CCOC(=O)Nc1ccc(Cl)cc1`, for which the growth was 100%.

For `N#CC1C(=N)Cc2ccccc2-c2ccccc21` (stereo not given), the growth is 28.2%.

In the case of `O=c1[nH]c2cc(O)ccc2n2cc3c(F)cccc3c12`, the growth is 25.5%.

Consider `O=C(OCc1ccc2c(Br)cc(Br)c(O)c2n1)N1CCN(C(=O)c2cc3ccccc3[nH]2)CC1`, for which the growth is 53.9%.

Consider `CC(=O)OC1Oc2ccccc2-c2oc(=O)c(-c3ccc(F)cc3)cc21` (stereo not given), for which the growth is 97.3%.

For `O=C(C1=Cc2cc3ccccc3n2Cc2cnnn21)c1ccc(F)cc1`, the growth is 98%.
